Granule exo inh = LAMP-1 surface exposure blockers, TALL-104 cells – cell-based, flow cytometry, MLPCN library, primary screen; TALL-104 LAMP-1 surface exposure; cells stimulated with thapsigargin and PMA; inhibition, % at 10 µM; actives 0.66% (n = 360,000); AID 651702, 2012;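 active = inhibition above about 55%, limit read from the data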
VLA-4 inh = inhibition in human VLA-4 binding assay, primary screen, VLA-4 allosteric modulator project, MLPCN library, flow cytometry, VLA-4 expressing cells; ligand binding flow cytometry; actives 0.2% (n = 330,000); Integrin alpha-4 (Homo sapiens), P13612; inhibition, % (about 7 µM as worked out from the volumes in the protocol); in the data active = inhibition above about 50%
MEX-5 binding = MEX-5 zinc finger RNA-binding disruptors – biochemical, C. elegans, fluorescence polarization, MLPCN library, primary screen; Zinc finger protein mex-5 (Caenorhabditis elegans), Q9XUB2; MEX-5/FITC-TCR2 RNA binding; active compounds read low; activity score (negative = inhibition of binding), % at 10 µM; actives 0.38% (n = 300,000);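 active = inhibition past about -25% in most replicates, and total fluorescence under double the plate's negative control median, limit read from the data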;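 also: 0% = DMSO and -100% = 5 µM competing unlabeled TCR2 RNA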
m5-HT2A agonist = mouse Htr2a agonists via beta-arrestin recruitment, primary screen, cell-based, luminescence | CHO-K1 mHTR2A beta-arrestin complementation; percent of 30 µM serotonin response | activation, % at 7.6 µM | actives 0.66% (n = 360,000) | AID 624169, 2012;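 active = activation above a run cutoff, the mean activation of all tested compounds plus 3 SD, cut at about 14% in these data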;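 also: 0% = plate median of compound wells and 100% = 30 µM serotonin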
Target sequence (P35363 whole entry, looked up): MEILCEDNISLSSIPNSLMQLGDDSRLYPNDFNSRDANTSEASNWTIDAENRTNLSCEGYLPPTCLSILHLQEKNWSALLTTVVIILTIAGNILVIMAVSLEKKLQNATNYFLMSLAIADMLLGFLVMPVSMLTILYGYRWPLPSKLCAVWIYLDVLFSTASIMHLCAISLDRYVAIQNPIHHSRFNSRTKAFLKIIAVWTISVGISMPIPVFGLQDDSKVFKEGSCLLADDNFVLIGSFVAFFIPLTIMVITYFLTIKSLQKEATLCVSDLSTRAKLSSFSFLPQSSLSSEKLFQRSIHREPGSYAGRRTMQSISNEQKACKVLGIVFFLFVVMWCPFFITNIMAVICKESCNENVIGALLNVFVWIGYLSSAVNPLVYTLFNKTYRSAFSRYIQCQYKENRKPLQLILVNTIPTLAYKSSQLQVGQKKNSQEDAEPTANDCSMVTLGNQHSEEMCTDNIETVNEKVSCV
V-ATPase pHluor = regulators of yeast V-ATPase proton pumping, primary screen, pHLuorin cytosolic pH fluorescence; S. cerevisiae; response, % at 10 µM; actives 0.37% (n = 350,000); in the data active = response mostly above about 7.3%, no sharp cut-off; inactive = mostly below about 5.4%; also: actives read high
GASC-1 inh = inhibitors of GASC-1 histone demethylase, primary screen, biochemical, fluorescence, DELFIA europium; Lysine-specific demethylase 4C (Homo sapiens), Q9H3R0; GST-JMJD2C(1-420) H3K9me3 demethylation; inhibition, % at 2.35 µM; actives 0.069% (n = 330,000);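 active = more than half of a compound's replicate wells show inhibition beyond 50%, single wells judged on their own value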;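 also: signal counts dimethyl H3K9 product captured on neutravidin plate; 0% = median of DMSO wells and 100% = 0.3 times that DMSO median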
Starred values were filed as active, the others as inactive. The list is not random: actives were taken first. Their share in the collection is about 2.2%.

CN1CCN(S(=O)(=O)c2cccc(C(=O)NC3CCCC3)c2)CC1 was read as Granule exo inh 1.5, VLA-4 inh 10.5, MEX-5 binding 1.7, m5-HT2A agonist 5.9, V-ATPase pHluor 22.6* and GASC-1 inh 0.8.
Screening CC(CN1CCN(Cc2ccccc2)CC1)OC(=O)c1ccco1 (centres undefined) returned Granule exo inh -2.0, VLA-4 inh 1.3, MEX-5 binding -3.6, m5-HT2A agonist -0.3, V-ATPase pHluor -1.5 and GASC-1 inh 1.1.
`c1ccc(-c2nc(-c3ccccn3)nc(-c3ccccn3)n2)nc1` gave Granule exo inh -4.3, VLA-4 inh 2.9, MEX-5 binding -39.5*, m5-HT2A agonist 2.0, V-ATPase pHluor -0.9 and GASC-1 inh -16.6.
For Cc1cc(NC(=O)CSc2nc(-c3cccs3)cc(C(F)(F)F)n2)no1 the results were Granule exo inh -2.4, VLA-4 inh 0.7, MEX-5 binding 1.4, m5-HT2A agonist -4.7, V-ATPase pHluor -1.2 and GASC-1 inh 2.0.
For COc1ccc(OC)c(C2C3CN(C(C)C)CC=C3C(C#N)=C(N)C2(C#N)C#N)c1 (centres undefined) the results were Granule exo inh -0.4, VLA-4 inh -2.3, MEX-5 binding -38.3*, m5-HT2A agonist -1.2, V-ATPase pHluor 1.0 and GASC-1 inh 4.7.
`CN1CCc2c(sc3nc(SCC(=O)N4CCOCC4)n(-c4ccc(Cl)cc4)c(=O)c23)C1` gave Granule exo inh -0.5, VLA-4 inh 0.6, MEX-5 binding 3.4, m5-HT2A agonist -3.0, V-ATPase pHluor -0.3 and GASC-1 inh 0.7.
O=C(NCc1ccco1)C(=O)NCC1OCCN1C(=O)c1ccc(Cl)cc1 (centres undefined) was read as Granule exo inh 0.3, VLA-4 inh 14.7, MEX-5 binding -2.4, m5-HT2A agonist 2.5, V-ATPase pHluor 7.8 and GASC-1 inh 5.9.
Cc1nc(SCC(=O)N2CCN(C(=O)c3ccco3)CC2)c2c(C)c(C)sc2n1 was read as Granule exo inh 6.0, VLA-4 inh -8.4, MEX-5 binding -1.3, m5-HT2A agonist 0.4, V-ATPase pHluor -6.7 and GASC-1 inh 6.4.
`Cc1noc(C)c1CSCC(=O)Nc1nc2c(F)cc(F)cc2s1` gave Granule exo inh -4.6, VLA-4 inh -6.5, m5-HT2A agonist -3.7, V-ATPase pHluor 0.1 and GASC-1 inh 2.2.
Screening O=C(NNC(=O)c1ccccc1O)c1ccco1 returned Granule exo inh -1.0, VLA-4 inh 13.3, MEX-5 binding -29.2*, m5-HT2A agonist -4.3, V-ATPase pHluor -3.1 and GASC-1 inh -0.2.
Screening CN1CCN(CC(=O)N2CCn3c4c(c5cc(C6CCCCC6)ccc53)CCCC42)CC1 (centres undefined) returned Granule exo inh 76.8*, VLA-4 inh 45.8, m5-HT2A agonist -5.9, V-ATPase pHluor -0.7 and GASC-1 inh -3.4.
C=C1C(=O)OC2C=C(CO)C3OC3C3OC3(C)CC(OC(=O)/C(=C/C)COC(C)=O)C12 (centres undefined) was read as Granule exo inh 19.1, m5-HT2A agonist 5.7 and V-ATPase pHluor -2.9.
C=CCOc1ccc(C2C(C(=O)c3cccs3)=C(O)C(=O)N2c2nnc(C)s2)cc1 (centres undefined) was read as Granule exo inh -2.5, VLA-4 inh 7.7, MEX-5 binding -30.0*, m5-HT2A agonist 4.1, V-ATPase pHluor -85.8 and GASC-1 inh 14.0.
For C=C(C(=O)c1ccccc1)C(NC(C)(C)C)c1ccccc1 (centres undefined) the results were Granule exo inh 0.5, m5-HT2A agonist -8.1 and V-ATPase pHluor -3.7.
Screening COC(=O)C1CCN(S(=O)(=O)CCNC(=O)c2ccc(F)cc2)CC1 returned Granule exo inh -17.1, VLA-4 inh 2.5, MEX-5 binding 0.2, m5-HT2A agonist 2.3, V-ATPase pHluor 1.9 and GASC-1 inh 8.1.
Screening CCCN1CC=C2C(C#N)=C(N)C(C#N)(C#N)C(c3cccc(OC)c3OC)C2C1 (centres undefined) returned Granule exo inh 5.7, VLA-4 inh -17.9, MEX-5 binding -67.1*, m5-HT2A agonist -2.9, V-ATPase pHluor -5.2 and GASC-1 inh -2.5.
Screening CCCn1c(N)c(Sc2ccccc2)c(=O)n(CCC)c1=O returned Granule exo inh -3.4, VLA-4 inh 5.9, MEX-5 binding -1.4, m5-HT2A agonist 18.3*, V-ATPase pHluor 5.7 and GASC-1 inh 8.7.
COc1cc(NC(=O)c2onc(C)c2Cl)cc(OC)c1OC was read as Granule exo inh -8.3, VLA-4 inh -1.0, MEX-5 binding -0.9, m5-HT2A agonist -0.4, V-ATPase pHluor 6.3 and GASC-1 inh -9.0.
COc1ccc2sc(-c3ccccc3OC)c(-c3ccc(OC)c(F)c3)c2c1 was read as Granule exo inh 0.6, VLA-4 inh 15.1, m5-HT2A agonist -4.2, V-ATPase pHluor -1.6 and GASC-1 inh -2.4.
O=c1oc2ccc(Cl)cc2nc1/C=C(\O)c1cccs1 was read as Granule exo inh 2.6, VLA-4 inh -1.6, MEX-5 binding -66.6*, m5-HT2A agonist -0.2, V-ATPase pHluor 3.2 and GASC-1 inh 8.2.
NC(Cc1ccc(F)cc1)c1csc(Nc2cc(Oc3ccccc3)ncn2)n1 (centres undefined) was read as Granule exo inh 11.2 and m5-HT2A agonist -6.7.
Cc1ccc(S(=O)(=O)n2nc(OC(=O)c3c(F)cccc3Cl)cc2N)cc1 was read as Granule exo inh 78.0*, VLA-4 inh 1.7, MEX-5 binding 0.7, m5-HT2A agonist 1.5, V-ATPase pHluor 2.8 and GASC-1 inh 2.8.
For COc1ccc(S(=O)(=O)N2CCOC2CNC(=O)C(=O)NCCCN2CCCC2=O)cc1OC (centres undefined) the results were Granule exo inh 3.4 and m5-HT2A agonist 12.1.
`CCc1nnc(N/N=C/c2cc(Br)c(O)cc2O)n1N` gave Granule exo inh 18.7, VLA-4 inh 1.1, MEX-5 binding 16.9, m5-HT2A agonist 3.4, V-ATPase pHluor -1.2 and GASC-1 inh 58.2*.
Screening Fc1ccccc1-c1ccc(/C=N/Nc2nc3ccccc3[nH]2)o1 returned Granule exo inh 70.5*, VLA-4 inh 16.4, MEX-5 binding 0.8, m5-HT2A agonist -8.2, V-ATPase pHluor -0.4 and GASC-1 inh -5.2.
For CC(C)Oc1ccccc1C1CC(=O)Nc2cc3c(cc21)OCCO3 (centres undefined) the results were Granule exo inh 10.6, VLA-4 inh 15.8, MEX-5 binding 3.0, m5-HT2A agonist 0.1, V-ATPase pHluor 0.9 and GASC-1 inh -2.7.

Screening data from PubChem BioAssay.
